Screening results: PubChem BioAssay, National Center for Advancing Translational Sciences (NCATS)
Sampled rows, rich in hits. Any-hit rate of the full collection: about 18%.
VDR inh: blocks the human vitamin D receptor | P11473 | VDR-SRC2-3 peptide fluorescence polarization, 2 h | Potency, µM, for inactives: max response, negative = inhibition, usual class: inhibitors | actives 0.93% (n = 400,000) | AID 504847
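Inhibition of the VDR/SRC2-3 peptide interaction is quantified by fluorescence polarization. Compounds (23 nl, pintool) incubate with the reagents for 2 hours at ambient room temperature.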
PLK1 PBD block: inhibitors of human PLK1 polo-box domain binding; P53350; AID 720504; Plk1 PBD binding of FITC phosphopeptide, fluorescence polarization; Potency, µM, inactives show max response, negative = inhibition, actives largely listed as inhibitors; actives 2.8% (n = 360,000); further: series mostly up to about 57 µM; nearly all actives have a fitted effect of over 65% in size
TDP1 block: inhibitors of human tyrosyl-DNA phosphodiesterase TDP1; actives 0.28% (n = 350,000); Potency, µM (highest dose often 130 µM), for the others: at the top dose activity change, negative = inhibition, most hits filed as inhibitors; Q9NUW8; recombinant TDP1, AlphaScreen DNA substrate cleavage; further: nearly all actives have a fitted effect of over 40% in size
Target sequence (Q9NUW8 whole entry, looked up): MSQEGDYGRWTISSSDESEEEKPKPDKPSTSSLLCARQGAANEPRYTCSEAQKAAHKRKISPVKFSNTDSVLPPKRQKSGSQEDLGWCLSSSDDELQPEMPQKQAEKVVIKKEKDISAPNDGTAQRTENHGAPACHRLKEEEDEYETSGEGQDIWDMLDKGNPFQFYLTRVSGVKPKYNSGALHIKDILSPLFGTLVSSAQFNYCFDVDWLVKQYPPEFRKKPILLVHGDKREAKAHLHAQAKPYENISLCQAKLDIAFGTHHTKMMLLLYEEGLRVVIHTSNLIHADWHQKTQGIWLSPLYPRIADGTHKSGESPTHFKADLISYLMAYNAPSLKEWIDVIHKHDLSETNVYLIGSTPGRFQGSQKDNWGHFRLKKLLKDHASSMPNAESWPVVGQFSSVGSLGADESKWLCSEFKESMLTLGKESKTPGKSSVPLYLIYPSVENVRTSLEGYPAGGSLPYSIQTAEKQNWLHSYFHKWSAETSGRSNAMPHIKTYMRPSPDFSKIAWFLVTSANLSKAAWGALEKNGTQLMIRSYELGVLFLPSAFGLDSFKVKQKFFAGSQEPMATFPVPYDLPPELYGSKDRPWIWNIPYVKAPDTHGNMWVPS
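Here, a 5' biotin and 3' phosphotyrosine-FITC DNA oligonucleotide reports Tdp1 activity: intact substrate bridges AlphaScreen beads, while cleavage leaves a 3' phosphate and drops signal. All incubations at room temperature.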
TDP1 cell CPT: growth inhibition of DT40 Tdp1-/-;hTDP1 cells with camptothecin (screen for TDP1 inhibitors) | chicken DT40 Tdp1-/-;hTDP1 cells + 20 nM CPT, ATP luminescence, 48 h | AID 686979 | Potency, µM (top dose mostly 46.2 µM), for inactives: at the highest dose activity change, negative = growth inhibition, hits mostly inhibitors | actives 12% (n = 420,000); further: nearly all actives have a fitted effect of over 55% in size
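Chicken DT40 Tdp1-/- cells complemented with human TDP1, 400 cells/well, exposed to compounds plus 20 nM camptothecin for at least 48 h at 37 C; viability read as ATP content by CellTiter-Glo luminescence.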
TDP1 cell noCPT: qHTS for Inhibitors of human tyrosyl-DNA phosphodiesterase 1 (TDP1): qHTS in cells in absence of CPT | DT40 Tdp1-/- hTDP1 cells, no CPT, ATP luminescence, 48 h | Potency, µM (titrated, usually from 46.2 µM), for inactives: at the top dose activity change, negative = growth inhibition, actives largely listed as inhibitors | actives 15% (n = 420,000); further: nearly all actives have a fitted effect of over 55% in size
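Cells were dispensed at 400 per well, compounds added by pin tool, plates incubated ≥48 hr at 37 °C, then CellTiter-Glo added for 30 min at room temperature before luminescence reading. Line: DT40 Tdp1-/- complemented with hTDP1; camptothecin omitted.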
GCN5L2 inh: inhibitors of human GCN5L2 histone acetyltransferase; Q92830; GCN5L2 HAT assay, ThioGlo1 CoA-SH fluorescence; Potency, µM (series often up to 58.9 µM), for inactives: at the highest dose activity change, negative = inhibition, actives largely listed as inhibitors; actives 0.21% (n = 390,000); AID 504327
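Compounds, pin-transferred from DMSO stocks, meet 20nM GCN5L2 for 15 min before the reaction begins with H3(1-25) peptide (75uM) and acetyl-CoA (70uM). Thiol-reactive ThioGlo1 reports CoA release over 20 min at room temperature.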
The depositor's hits bear a star; [ ] = dose if it differs, or a comment. The call rests on the fitted dose curve; in most records, active means well fitted curve in the direction sought with a large enough effect; inconclusive means small, poorly fitted or top-dose-only effect, or another doubt; inactive means no such curve, though single readings can be large; an effect the other way counts as inactive or inconclusive. On the % scale 0 is the no-effect control and ±100 the full control effect; potency means the concentration at half of the fitted maximal effect.

How did CCOC(=O)c1ccc(NC(=O)Cc2ccc(-n3c(CC)nc4cccnc43)cc2)cc1 do in these assays?
VDR inh: 7.5%; TDP1 block: 5.6%; TDP1 cell CPT: 18.4µM*; TDP1 cell noCPT: 25.9µM*; GCN5L2 inh: 1.3%

Results for CC(C)(C)c1ccc(OCC(=O)N(Cc2ccco2)Cc2ccccc2F)cc1 ?
VDR inh: 9.1%; TDP1 block: -2.3%; TDP1 cell CPT: inconclusive; TDP1 cell noCPT: 20.6µM*; GCN5L2 inh: -15.7%

What do the screens show for `CCc1ccc(C2=NN(c3ccc(S(N)(=O)=O)cc3)C(c3ccc(F)cc3)C2)cc1` (stereo not drawn)?
VDR inh: -7.7%; PLK1 PBD block: 0.8%; TDP1 block: 0.0%; TDP1 cell CPT: 18.4µM*; TDP1 cell noCPT: inconclusive; GCN5L2 inh: 1.5%

How did COc1ccccc1CNc1ccnc(-c2ccc(N(C)C)cc2)n1 do in these assays?
VDR inh: -12.9%; TDP1 cell CPT: inconclusive; TDP1 cell noCPT: inconclusive; GCN5L2 inh: -19.7%

Results for COC(=O)c1cc(=O)n(Cc2ccc3c(c2)OCO3)c(=Nc2ccc(F)c(Cl)c2)s1 ?
VDR inh: -3.8%; PLK1 PBD block: 0.8%; TDP1 block: 2.6%; TDP1 cell CPT: 8.2µM*; TDP1 cell noCPT: 6.51µM*; GCN5L2 inh: -8.7%

What do the screens show for `CC(=O)Nc1ccc(NC(=O)C2Cc3c(-c4cccc(F)c4)ccnc3O2)cc1` (stereo not drawn)?
PLK1 PBD block: -2.6%; TDP1 cell CPT: -3.9%; TDP1 cell noCPT: -23.8%

How did CC(O)(c1ccccc1)c1nc(-c2cc3ccccc3o2)cs1 (stereo not drawn) do in these assays?
PLK1 PBD block: 1.6%; TDP1 cell CPT: 23.1µM*; TDP1 cell noCPT: 13µM*

Results for Cn1c(=O)c2c(nc(CN3CCN(c4ccccc4F)CC3)n2CCCc2ccccc2)n(C)c1=O ?
VDR inh: 8.8%; PLK1 PBD block: -1.1%; TDP1 cell CPT: 16.4µM*; TDP1 cell noCPT: 20.6µM*

Results for Cn1c(=O)c2c(nc(CN3CCc4ccccc4C3)n2Cc2ccc(F)cc2)n(C)c1=O ?
VDR inh: -17.8%; PLK1 PBD block: -2.1%; TDP1 cell CPT: 20.6µM*; TDP1 cell noCPT: 18.4µM*

Results for COC(=O)c1ccc2c(=O)n3nc(Nc4ccc(F)cc4F)sc3nc2c1 ?
VDR inh: 10.3%; TDP1 block: 4.4%; TDP1 cell CPT: 12.2%; TDP1 cell noCPT: 6.1%; GCN5L2 inh: -1.2%

Results for Cn1c(-c2ccc[nH]c2=O)nc2cc(Cl)ccc21 ?
VDR inh: -9.2%; PLK1 PBD block: -7.4%; TDP1 block: 2.9%; TDP1 cell CPT: -3.4%; TDP1 cell noCPT: inconclusive; GCN5L2 inh: -9.3%

Results for O=C(CN1CCCN(Cc2ccccc2F)S1(=O)=O)Nc1ccc(F)c(Cl)c1 ?
VDR inh: 0.2%; TDP1 block: 2.8%; TDP1 cell CPT: inconclusive; TDP1 cell noCPT: inconclusive; GCN5L2 inh: -13.1%

What do the screens show for `Cc1cccc(NC(=O)CSc2c(C)cnc3c2c(=O)n(C)c(=O)n3C)c1C`?
VDR inh: 16.7%; TDP1 block: -2.6%; TDP1 cell CPT: -5.0%; TDP1 cell noCPT: inconclusive; GCN5L2 inh: -2.4%

What do the screens show for `O=C(c1cccc(Cl)c1)N1CCN(c2ncnc3c2cnn3-c2ccccc2)CC1`?
VDR inh: 8.6%; PLK1 PBD block: -17.1%; TDP1 block: -5.1%; TDP1 cell CPT: 20.2%; TDP1 cell noCPT: -3.8%; GCN5L2 inh: -6.9%

Results for c1ccc(-c2nc3ccccc3o2)nc1 ?
VDR inh: 8.6%; PLK1 PBD block: -0.5%; TDP1 block: 5.9%; TDP1 cell CPT: -1.6%; TDP1 cell noCPT: -20.7%; GCN5L2 inh: inconclusive

How did COc1ccc(-c2nc3cnc(N4CCNCC4)nc3n(-c3ccc(OC)cc3)c2=O)cc1 do in these assays?
VDR inh: -3.7%; TDP1 cell CPT: 18.4µM*; TDP1 cell noCPT: inconclusive; GCN5L2 inh: -16.9%

How did Cc1cc(C)cc(-n2c(C)cc(C(=O)C(=O)Nc3ccccc3F)c2C)c1 do in these assays?
VDR inh: 16.9%; TDP1 block: 2.9%; TDP1 cell CPT: 2.9%; TDP1 cell noCPT: 1.0%; GCN5L2 inh: -6.9%

What do the screens show for `CCOC(=O)c1cnc2c(ccc3ccccc32)c1Nc1ccccc1OCC`?
VDR inh: 7.6%; TDP1 block: 0.4%[12.3 µM]; TDP1 cell CPT: 7.8%; TDP1 cell noCPT: -2.9%; GCN5L2 inh: 18.4%

What do the screens show for `CC(Cc1ccccc1)NC(=O)CN1C(=O)c2ccccc2S1(=O)=O` (stereo not drawn)?
VDR inh: 9.5%; PLK1 PBD block: -1.8%; TDP1 block: 3.7%; TDP1 cell CPT: 5.3%; TDP1 cell noCPT: 9.5%; GCN5L2 inh: -15.4%

How did CSc1n[nH]c2nc3c(c(=O)n12)C1(CCCCC1)Cc1ccccc1-3 do in these assays?
VDR inh: -24.2%; PLK1 PBD block: 23.8µM*; TDP1 block: 8.6%; TDP1 cell CPT: -4.1%; TDP1 cell noCPT: inconclusive; GCN5L2 inh: -12.2%

Results for CCCc1c(-c2cccc(Br)c2)ncn1Cc1ccccc1OC ?
PLK1 PBD block: -6.1%; TDP1 cell CPT: inconclusive; TDP1 cell noCPT: 20.6µM*

What do the screens show for `CC[C@]12c3[nH]c4ccccc4c3CCN1C(=O)C(CC(=O)NCc1cccc(C(F)(F)F)c1)C[C@@H]2C(=O)N1CCN(C(=O)C2CC2)CC1` (stereo partly drawn)?
VDR inh: -17.6%; PLK1 PBD block: -5.2%; TDP1 block: 0.1%; TDP1 cell CPT: inconclusive; TDP1 cell noCPT: 23.1µM*; GCN5L2 inh: -2.6%

What do the screens show for `Cc1ccc(-c2csc3ncn(C(C)C(=O)O)c(=O)c23)cc1` (stereo not drawn)?
VDR inh: 1.4%; PLK1 PBD block: 1.7%; TDP1 block: -3.0%; TDP1 cell CPT: -11.2%; TDP1 cell noCPT: 3.2%; GCN5L2 inh: -10.1%

Results for Cc1ccc2cc(CN(CC3CCCO3)C(=O)C(C)C)c(=O)[nH]c2c1 (stereo not drawn) ?
VDR inh: -10.3%; PLK1 PBD block: -9.4%; TDP1 block: 4.2%[56.1 µM]; TDP1 cell CPT: -2.3%; TDP1 cell noCPT: -13.5%; GCN5L2 inh: -0.8%

Results for COCCNC(=S)Nc1ccc2nc(N3CCN(C)CC3)cc(C)c2c1 ?
VDR inh: 0.2%; PLK1 PBD block: -18.7%; TDP1 cell CPT: -11.7%; TDP1 cell noCPT: inconclusive; GCN5L2 inh: 4.2%
